Reference: publication PMC13494018

B1: d4r5_design_ppi_239_dldesign_0_cycle0_af2pred (protein)
chain: MGKELQKLADEANKKAKAIAKTLKENLKLAKELSPELAKEAEAAKKALAAARLTFADDLEKGKEELKAVEKDVEALKAKIEKAAA
B2: d4r5_design_ppi_53_dldesign_0_cycle0_af2pred (protein)
chain: MKEKQEEARNDAIIESAKMAGAKNPEIGKLLKKATELTLENEEGKEEAKKLIEEVAKKGEEDTAKKLEKAVEALVKKKKEEEKKKK
B3: d4r5_design_ppi_63_dldesign_0_cycle1_af2pred (protein)
chain: SLAEEAEKKLKEYAALRIEAGDLSEEEAKKTFKEIAKEAKELAKKLEADPNAKEVAKKAKKLAGAAESAAKAIEKA
B4: d4r4_design_ppi_439_dldesign_0_cycle1_af2pred (protein)
chain: AEEEERERRVREAAEWLVEAPVRLANEAALRAGELAGDSDLALEIQALNNYNREEGARAALASPAREVVAEATEEVRRRREAERAAA
B5: d4r4_design_ppi_491_dldesign_0_cycle1_af2pred (protein)
chain: SANKELADAIKEAAKEAQAAANAAKEAYADDPAKAKEFADKMEKKIDEAHNSDLETAKKIAEEAKKEKEKAKAALKKAKA
B6: d4r4_design_ppi_486_dldesign_0_cycle0_af2pred (protein)
chain: MEETIERAKEAAREALEAAREAAKKNAADPEKVKKLAELAQKAQEARAEALAKPEKAEEALKRIEEYLKEAKEILE
B7: d4r5_design_ppi_20_dldesign_0_cycle1_af2pred (protein)
chain: MNLEELKKKVKEYTKELGKKAGVSEEEIKELAELAAEAASLSSDTTKEVLEDYAKESSEKVAKVAKETAEYAIEIKKKAR
B8: d4r5_design_ppi_122_dldesign_0_cycle1_af2pred (protein)
chain: DAEKIAKADKLMEEAKKLAATGKKRKEALEKYKEAAALYAEVDPALAKEAIAKGQEALSEGRENEAEKRLK
B9: d4r4_design_ppi_490_dldesign_0_cycle1_af2pred (protein)
chain: AEVEKEAKKAATEAREAVAELRGLAQEAKLKGVEEAKKVAEEAIKEASALLKEAAKEKDPEKALKLAKEAYKVAKEAIKKAKKLLE
B10: d4r5_design_ppi_34_dldesign_0_cycle1_af2pred (protein)
chain: EEEKLKAAEAAARNLKLAIEAAKTEGKEYGILYMESAVQAGEIVGLGEKVKETKEALEKNPEEGIKLAEELKKEFEAIV
B11: d4r5_design_ppi_25_dldesign_0_cycle1_af2pred (protein)
chain: EEKEAVKKAAKIIQEMREKGLELIHEAKIKGSKEIAEEGIKKAEELGKKALEAAEKASPEERKKVEEKVEKTLKRIKEEAEKVIKE
B12: d4r4_design_ppi_471_dldesign_0_cycle1_af2pred (protein)
chain: EEAKKVAEEAKKVGKEAAKAGLEKLAAEAFEASYKVKAAYDFYKKNPEKGKEILEEEVKEAKKVIEKAKKEIKKAKAKA
B13: d4r4_design_ppi_481_dldesign_0_cycle1_af2pred (protein)
chain: MADEASAEIRLENAKDAAKIWIKKVEKIDPELAKEYAAKMKEAAKKPDKEGAKKAREIAKEVKKKAEELEKKAKEKEEEKKKEEEEK
B14: d4r4_design_ppi_486_dldesign_0_cycle1_af2pred (protein)
chain: MEEVVKKAEEAAKKAVEAAREAAKKNAADPEKVKYLAELAQEALEARAVALAKPELAEEELKKIEEKRKKAEEILA
B15: d4r5_design_ppi_153_dldesign_0_cycle0_af2pred (protein)
chain: LLEEVKKLSEEALKLAKEAKETGSEELREKAREKAKEALELGKKDPEALKIASEATQKMLEIWAEGKAKKNK
B16: d4r4_design_ppi_411_dldesign_0_cycle1_af2pred (protein)
chain: SAAEVAALEKAARAAIAAALAAAKAALADPSTLAEQKKAAEAALAAAREAAAAARWKDYEVGEALRKELAAAEKEVKATIAEAQKKKE
B17: d4r5_design_ppi_186_dldesign_0_cycle0_af2pred (protein)
chain: LEEVKEKAKEILEKAEKEMKAAKKVSEVNEIRRKGLKELAELGKSSSPEGKKIAYEKREELIEAAGEAMAKKL
B18: d4r5_design_ppi_66_dldesign_0_cycle1_af2pred (protein)
chain: GAAEEAAKKAKEEADKAIEAAKKGEKEGAEALLKAAKKLAEAAQKALEAAAEYPEKREEFLKLAKELRKAAKEAEEKAKAEIEAKKKA
B19: d4r5_design_ppi_197_dldesign_0_cycle1_af2pred (protein)
chain: GKVEKEVKAAAEKAKKLVEEAKKLAESGDKETAKEGMKLAEEALKLAREAGKKAKKAGVKEELVKELEKLAEEAIEVRLDGLEVLAK
B20: d4r5_design_ppi_147_dldesign_0_cycle1_af2pred (protein)
chain: SVQERARLAAKATRAAHKAKVAAKKIIELGGDKEKAKKLAKEAEKALEKAEEAMADPSKLEELKKATEEAEKLAKEALKEYEKLLA
B21: d4r4_design_ppi_471_dldesign_0_cycle0_af2pred (protein)
chain: EEAEKVAKEAREVGKEAAEAGLKKTAAEAFAAANRVRAALAFKKANPEKGQPILEEEVKEAKEVIEKAKKEIAAKKAAA
B22: d4r5_design_ppi_196_dldesign_0_cycle0_af2pred (protein)
chain: ALAEAVAAAAEAAAEAAKKNEVTKPIAEKLEEISKKAKELAKEAKENPELKEKAEKEAEKLREELKKLREEAKKLIAEKKAEEAAKA
B23: d4r5_design_ppi_251_dldesign_0_cycle1_af2pred (protein)
chain: MEKLKEIEEAAKKKLEEGAKKGEEAFKKAITEANLLAASDPEYSKEARAAVKKLAKEKKKELEEKKKKEEEEKKLK
B24: d4r5_design_ppi_142_dldesign_0_cycle0_af2pred (protein)
chain: MEEKRLEALKSQVEHAGEAAEKYGKELGEEEVKKARELKEKALKASAEEARELLKELRKFGKELKKKVEAKKAA
B25: d4r5_design_ppi_19_dldesign_0_cycle0_af2pred (protein)
chain: MEEKLKEAAKKVQEAYQLAAENKEKREELRELAKKARESLKEAEKAYKEGKEEEAEKYLEKSFEYNKEAEELYKKTKKEKEEKEKK
B26: d4r5_design_ppi_7_dldesign_0_cycle1_af2pred (protein)
chain: EESKELRIKAISLLSSAAFYAKTLGPEGKYFEKAAELALTDLEKAIEEAKKALKAAEKLDKELAKRVEKAIEYLKKALE
B27: d4r5_design_ppi_25_dldesign_0_cycle0_af2pred (protein)
chain: EKEEALKKAANIIQKMREEGTAGINEAKVSGSKEIAKEAIKKAEELAKKALEEASKATPEDYEKAKEKVKRILERLKKEAEKVIKE
B28: d4r5_design_ppi_147_dldesign_0_cycle0_af2pred (protein)
chain: SITERAKLAAEATRAAHRAEAAAKELIKLGGDKKEAEKLRKEAKKALEKAEEAAAKPEKLEELKKETEKAKKIAEEAKKELEELKK
B29: d4r5_design_ppi_48_dldesign_0_cycle1_af2pred (protein)
chain: KAEELLKKGEELMEEGINSENKEEGEKKVKEGAVYYKEGLIEKNPEEPVSEQVKKAKEIYEKYEKELKEKHEKK
B30: d4r5_design_ppi_185_dldesign_0_cycle1_af2pred (protein)
chain: NEEALKKALEEAKKLVEEAGKKAGPEVQEKADRLIKVSERKRKLDPEAGALQGIFGAKGLEPDIDKELAKKIIEAFKKALELA
B31: d4r5_design_ppi_73_dldesign_0_cycle0_af2pred (protein)
chain: MKAVEELKERAKRRLKEAEEKHKENPLKGAAQAYAAAEYVKNFAEAAAKKYPEYKEELLAAGKEYAKELEEKAKEFEEEAKKLA
B32: d4r4_design_ppi_490_dldesign_0_cycle0_af2pred (protein)
chain: AKTEEEAKKAATEASEAVADLRGYEQEAKIKGNEEAAKVAKEAIKEAAKLAKEAAASKDPKEALKLAKEALKVAKKAIEEVKKLLE
B33: d4r5_design_ppi_186_dldesign_0_cycle1_af2pred (protein)
chain: VEEVKEKAEEVLKKATEAMKAAKTVEEVRKIRREGHKELRKLGEEGTPESKEIAYKYIEKLNEAAADAISKLL
B34: d4r5_design_ppi_64_dldesign_0_cycle1_af2pred (protein)
chain: AAAGTATAETIVNLREAEHILKLLEKNKNIPKEQAEVFIKDSEEIIKEVEEALKKGLVSKELAEKALEAAKKALEAAKKAYKK
B35: d4r5_design_ppi_37_dldesign_0_cycle0_af2pred (protein)
chain: GGAVDQVVDNVAKAVGAEAGARIRAAYEEGPEKAIATLEELAARLAAEDPELGAKAAKAARVLRSIVEDEKR
B36: d4r5_design_ppi_34_dldesign_0_cycle0_af2pred (protein)
chain: EEEKKEAAKKAAELIERAIEAAKTEGKEYGIIYMEAAVEAAKKVGLGEKAKEALKALEKDEEEGIKLAKELREEFEKLI
B37: d4r5_design_ppi_48_dldesign_0_cycle0_af2pred (protein)
chain: KAEELFKKGLELVKEGIESEDKEKGKELVKKGSVLFREGLLEKYSEEPASEVVKIAQKIHEEWEKLLEEEFKKK
B38: d4r5_design_ppi_205_dldesign_0_cycle1_af2pred (protein)
chain: GEEEAKKAKEKAKKEAKELTDLVDEVAALSGAEAARAYAEKRAKNLVEKAAKEGPEAEKAAKEAAEKILKRAEEIAKAEA

target: VTCN1, Q7Z7D3
Sequence (Q7Z7D3 whole entry): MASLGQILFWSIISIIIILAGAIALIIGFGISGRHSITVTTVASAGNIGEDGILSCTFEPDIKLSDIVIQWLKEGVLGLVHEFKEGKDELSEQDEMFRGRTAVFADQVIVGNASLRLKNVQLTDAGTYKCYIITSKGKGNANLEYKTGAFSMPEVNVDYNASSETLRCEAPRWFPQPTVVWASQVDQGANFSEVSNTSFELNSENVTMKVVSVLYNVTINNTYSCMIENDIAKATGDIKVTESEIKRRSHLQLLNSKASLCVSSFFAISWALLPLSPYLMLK

Binding in a display sort, inactive:
B1 not found
B2 not found
B3 not found
B4 not found
B5 not found
B6 not found
B7 not found
B8 not found
B9 not found
B10 not found
B11 not found
B12 not found
B13 not found
B14 not found
B15 not found
B16 not found
B17 not found
B18 not found
B19 not found
B20 not found
B21 not found
B22 not found
B23 not found
B24 not found
B25 not found
B26 not found
B27 not found
B28 not found
B29 not found
B30 not found
B31 not found
B32 not found
B33 not found
B34 not found
B35 not found
B36 not found
B37 not found
B38 not found
